Records with an inconclusive call do not appear. Activity calls are given as the source filed them. Unless noted, calls follow the shape of the dose curve; as a rule, active = well fitted curve in the direction sought with a large enough effect; inconclusive = small, poorly fitted or top-dose-only effect, or another doubt; inactive = no such curve, though single readings can be large; an effect the other way counts as inactive or inconclusive.
Legend:
[1] = molecular target: Lysosomal acid glucosylceramidase (Homo sapiens) (UniProt P04062); experiment: Glucocerebrosidase-p2 (AID 348; in the data active = potency below about 10 µM; also: potency is read from the fitted curve at half-maximal effect); details: purified GBA, blue fluorogenic substrate, 40 min
How it was run: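 Compounds titrated from 0.6 nM upwards against 0.2 nM enzyme in pH 5.9 citric acid/KH2PO4, taurocholate, tween-20; blue fluorogenic substrate 80 uM, 40 min room temperature, stopped and read Ex 365/Em 440 for AC50.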

[2] = AP1 Signaling Pathway (AID 357; active = well fitted curve in either direction with a large enough effect, not every such curve was filed as active;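 also: ME-180 reporter cells stimulated with EGF at its EC50 level; % is scaled to controls: 0 for no effect and ±100 for the full control effect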); details: ME-180 AP-1-bla reporter, EGF-induced, beta-lactamase ratio, 5 h; at 7.69 µM (top of the series) unless noted
How it was run: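 A ratiometric CCF4 readout (405 nm excitation; 460 and 530 nm emission) quantified AP-1-driven beta-lactamase in ME-180 cells after 5 h with compound and EC50 EGF; AC50 values were derived for activators and inhibitors.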

[3] = molecular target: Cytochrome P450 1A2 (Homo sapiens) (UniProt P05177); experiment: p450-cyp1a2 (AID 410; calls by dose curve; also: potency is read from the fitted curve at half-maximal effect); details: recombinant CYP1A2, luciferin-ME demethylation, luminescence; series mostly up to 57 µM
How it was run: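 Luminescent readout of luciferin formed from Luciferin-ME by human CYP1A2; data normalized against complete inhibition by 57 uM furafylline. Enzyme 20nM, substrate 100uM at Km, 100mM KPO4 buffer, 60 min reaction at room temperature.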

[4] = NFAT Signaling Pathway (AID 444; active = well fitted curve in either direction with a large enough effect, not every such curve was filed as active;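 also: carbachol stimulus at about its EC50 of 1 µM final; % is scaled to controls: 0 for no effect and ±100 for the full control effect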); details: Jurkat NFAT-bla M1, carbachol, beta-lactamase ratio, 5 h; at 7.69 µM (top of the series) unless noted
How it was run: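 Read-out: CCF4 FRET ratio (460 nm/530 nm) after 1 h RT dye loading, used for %activity and AC50 from titration series. Cells: Jurkat NFAT-β-lactamase/M1 line, treated with compound plus 1 uM carbachol for 5 h, 37 °C.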

[5] = Stat Signaling Pathway (AID 446; active = well fitted curve in either direction with a large enough effect, not every such curve was filed as active;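 also: ME-180 cervical cancer cells given 40 pM IL-6 alongside compound; SIE-controlled beta-lactamase reporter measured as 460/530 nm FRET emission ratio; % is scaled to controls: 0 for no effect and ±100 for the full control effect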); details: ME-180 SIE beta-lactamase reporter, IL-6 stimulated, 5 h; at 7.69 µM (top of the series) unless noted
How it was run: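 Screening format detects activators and inhibitors alike: ME-180 SIE-bla cells stimulated at 40 pM IL-6 for 5 hrs with compound, then dual-emission beta-lactamase read at 405 nm excitation.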

[6] = molecular target: Glucocorticoid receptor (Homo sapiens) (UniProt P04150); experiment: GR-GFP Redistribution (AID 450;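 active = compounds whose dose series gives a full or clear partial fitted curve of increased nuclear translocation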; also: potency is read from the fitted curve at half-maximal effect); details: U2OS GR-GFP nuclear translocation, laser cytometry, 2 h
[7] = molecular target: Glucocorticoid receptor (Homo sapiens) (UniProt P04150); experiment: GR-EFC Redistribution (AID 451; calls by dose curve; also: potency is read from the fitted curve at half-maximal effect); details: CHO-K1 GR-EFC translocation, beta-gal luminescence, 2 h
How it was run: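 Translocation of GR-ED fusion to nuclear EA restores b-gal, read by luminescence after 1 h room-temperature detection. Engineered CHO-K1 biosensor cells, 1,000/well, exposed 2 h at 37 C to titrations up to 46 uM final.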

[8] = molecular target: Mitogen-activated protein kinase 10 (Mus musculus) (UniProt Q61831); experiment: JNK3 AlphaScreen Assay (AID 530; active = well fitted curve in either direction with a large enough effect, not every such curve was filed as active;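 also: kinase came from lysate of stimulated human HepG2 cells; signal reports phosphorylation of biotinylated GST-cJun 1-79 at Ser73 with 10 µM ATP; % is scaled to controls: 0 for no effect and ±100 for the full control effect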); details: JNK3 lysate, c-Jun phosphorylation; series mostly up to 57.1 µM
How it was run: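 Compound titrations were preincubated 15 minutes at room temperature with substrate, antibody and pre-activated JNK3-containing HepG2 lysate. Reactions were started with 10 uM ATP and stopped with EDTA-containing bead buffer for AlphaScreen detection.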

[9] = molecular target: 3',5'-cyclic-AMP phosphodiesterase 4B (Homo sapiens) (UniProt Q07343); experiment: qHTS Assay for Inhibitors of PDE-IV (AID 607; active = well fitted activation curve with a large enough effect in the main read-out, with a control signal flat, not every such curve was filed as active; also: % of control where 0% means no effect); details: HEK293 ACTOne CNG channel cells, membrane potential fluorescence; series mostly up to 22.9 µM
How it was run: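 The readout is membrane depolarisation from a cAMP-sensing CNG channel, detected with a potential dye at ex 535/em 590. Cells were HEK293-derived (endogenous PDE-IV) at 1000 cells/well, titrated up to 22.9 uM final.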

[10] = molecular target: Cytochrome P450 3A4 (Homo sapiens) (UniProt P08684); experiment: qHTS Assay for Activators of Cytochrome P450 3A4 (AID 885); details: recombinant CYP3A4, Luciferin-PPXE luminescence, 60 min; series mostly up to 57.1 µM; also: nearly all actives have a fitted effect of over 65% in size
How it was run: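 Steps: enzyme/substrate mix dispensed; compound added, 10 min RT; NADPH regeneration solution added, 60 min RT; luciferin detection buffer stops reaction; 20 min later luminescence measured.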

[11] = Confirmation and Secondary Assay for Modulators of Hemoglobin Beta Chain Splicing at IVS2 654 locus (AID 910); details: HeLa EGFP-654 splicing reporter, GFP fluorescence, 48 h; series mostly up to 38.3 µM;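 also: HeLa cells stably carrying EGFP split by mutant beta-globin IVS2-654 intron; % of control where 0% means no effect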
How it was run: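 Readout: per-well total peak green fluorescence (488 nm ex, 500–520 nm em) from objects 5–250 µm, reflecting correct splicing of an EGFP-654 reporter. Compounds were applied for 2 days at 37 °C to overnight-plated HeLa EGFP-654 cells; controls were DMSO and 500 nM IVS2-654 PNA.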

[12] = Confirmation and Secondary Assay for Modulators of Hemoglobin Beta Chain Splicing at IVS2 705 locus (AID 930); details: HeLa EGFP-705 splicing reporter, GFP fluorescence, 48 h; series mostly up to 38.3 µM;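 also: HeLa cells stably expressing the EGFP-705 splicing reporter; GFP fluorescence per well restored by corrected splicing of the IVS2-705 intron in EGFP; % of control where 0% means no effect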
How it was run: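 Read-out: total peak GFP fluorescence per well (488 nm excitation, 500-520 nm emission) by laser-scanning cytometry. Cells: HeLa EGFP-705 splicing reporter, 2 days compound exposure in Optimem/2% FCS.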

[13] = qHTS Assay for Lipid Storage Modulators (AID 1519; calls by dose curve); details: Drosophila S3 cells, BODIPY lipid droplet/cell ratio, laser cytometry, cells loaded with oleic acid; for activity change, negative = inhibition: at 57.5 µM (top of the series)
How it was run: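 Cells seeded at 5,000 per well were treated with compounds over a concentration series and loaded with oleic acid (400 uM, as added). Lipid droplet fluorescence (488 nm excitation, 500-530 nm channel) was read by laser-scanning cytometry and normalized to 20 uM Triacsin C.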

[14] = molecular target: Ubiquitin carboxyl-terminal hydrolase 1 (Homo sapiens) (UniProt O94782); experiment: Inhibitors of USP1/UAF1: Pilot qHTS (AID 504865); details: purified USP1/UAF1, Ub-rhodamine cleavage fluorescence; series mostly up to 54.9 µM;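 also: rhodamine fluorescence freed from ubiquitin-rhodamine substrate followed over time; top concentration of the series differs between compounds; % is scaled to controls: 0 for no effect and ±100 for the full control effect; nearly all actives have a fitted effect of over 35% in size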
How it was run: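 Enzyme-free wells gave the negative control, while test wells held 1nM USP1/UAF1 preincubated with compound for 15 min at room temperature. Ub-Rho at 150nM final started the reaction, and fluorescence at 480/540 nm was recorded kinetically.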

[15] = Primary qHTS for small molecule stabilizers of the endoplasmic reticulum resident proteome: Secreted ER Calcium Modulated Protein (SERCaMP) assay (AID 1508630); details: SH-SY5Y GLuc-SERCaMP (Gaussia luciferase released on ER calcium loss) secretion, thapsigargin, luminescence; series mostly up to 38.4 µM; also: % is scaled to controls: 0 for no effect and ±100 for the full control effect
How it was run: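 GLuc-SERCaMP-expressing SH-SY5Y cells, pretreated 16 h with compound, are challenged with thapsigargin to empty ER calcium stores; after 4 h, coelenterazine is added directly to the medium and luminescence is imaged.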

[16] = qHTS Assay for Identification of Small Molecule Agonists for Hypoxia Response Element Signaling Pathway (AID 914; active = well fitted activation curve with a large enough effect in the signal ratio, with a control signal flat, not every such curve was filed as active; the % refers to the signal ratio; also: % of control where 0% means no effect); details: ME-180 (cervical carcinoma) HRE-bla reporter, beta-lactamase ratio, CoCl2, 17 h; activation: stronger effect = higher value
How it was run: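 HRE-bla ME-180 cells, overnight plating in Opti-MEM with 0.5% dialyzed FBS; cpd titration + EC50 CoCl2, 17 h, 37 degrees Celsius; CCF4 2.5 h RT; 460/530 nm ratio; AC50.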

[17] = molecular target: Cytochrome P450 3A4 (Homo sapiens) (UniProt P08684); experiment: qHTS Assay for Inhibitors and Substrates of Cytochrome P450 3A4 (AID 884); details: recombinant CYP3A4, Luciferin-PPXE luminescence; series mostly up to 57.1 µM; also: potency is read from the fitted curve at half-maximal effect; nearly all actives have a fitted effect of over 50% in size
How it was run: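 20 nM human CYP3A4 with 25 uM Luciferin-PPXE (at KM) in 200 mM KPO4, preincubated 10 min with compound; NADPH regeneration started a 60 min RT reaction. Luciferin detected by luminescence, normalized to 57 uM ketoconazole as full inhibition.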

[18] = measured here: cell count channel max response
[19] = measured here: lipid channel max response

Chain of Cytochrome P450 1A2 (Homo sapiens) (P05177 whole entry, looked up): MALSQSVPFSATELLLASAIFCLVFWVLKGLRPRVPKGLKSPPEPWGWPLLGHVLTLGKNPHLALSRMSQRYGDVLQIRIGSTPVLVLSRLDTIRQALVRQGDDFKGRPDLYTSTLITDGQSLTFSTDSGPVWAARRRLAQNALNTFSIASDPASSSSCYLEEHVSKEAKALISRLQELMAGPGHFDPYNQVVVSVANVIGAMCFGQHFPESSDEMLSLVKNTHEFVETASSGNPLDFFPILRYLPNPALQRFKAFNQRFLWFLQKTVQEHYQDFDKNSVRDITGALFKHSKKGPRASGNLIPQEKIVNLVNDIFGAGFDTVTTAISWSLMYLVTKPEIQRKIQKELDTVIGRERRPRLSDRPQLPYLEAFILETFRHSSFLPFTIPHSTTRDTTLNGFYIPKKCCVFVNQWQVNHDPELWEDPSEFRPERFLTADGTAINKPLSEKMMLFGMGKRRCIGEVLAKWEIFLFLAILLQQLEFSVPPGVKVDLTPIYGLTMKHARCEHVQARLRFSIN
Chain of Cytochrome P450 3A4 (Homo sapiens) (P08684 whole entry, looked up): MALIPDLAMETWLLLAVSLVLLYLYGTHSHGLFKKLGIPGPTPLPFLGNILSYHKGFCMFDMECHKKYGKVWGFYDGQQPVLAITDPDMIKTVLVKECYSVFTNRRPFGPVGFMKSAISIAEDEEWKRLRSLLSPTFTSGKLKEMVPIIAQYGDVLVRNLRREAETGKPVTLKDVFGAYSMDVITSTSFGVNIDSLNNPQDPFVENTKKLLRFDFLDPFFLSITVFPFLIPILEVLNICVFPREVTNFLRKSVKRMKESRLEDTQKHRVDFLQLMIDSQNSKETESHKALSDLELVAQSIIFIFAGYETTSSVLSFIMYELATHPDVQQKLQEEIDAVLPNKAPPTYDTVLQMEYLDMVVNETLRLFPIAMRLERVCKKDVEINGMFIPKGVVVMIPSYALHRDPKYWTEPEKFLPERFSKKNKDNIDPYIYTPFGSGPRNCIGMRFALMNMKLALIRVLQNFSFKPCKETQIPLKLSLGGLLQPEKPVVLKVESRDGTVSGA
Chain of Glucocorticoid receptor (Homo sapiens) (P04150 whole entry, looked up, the tested form may be a part): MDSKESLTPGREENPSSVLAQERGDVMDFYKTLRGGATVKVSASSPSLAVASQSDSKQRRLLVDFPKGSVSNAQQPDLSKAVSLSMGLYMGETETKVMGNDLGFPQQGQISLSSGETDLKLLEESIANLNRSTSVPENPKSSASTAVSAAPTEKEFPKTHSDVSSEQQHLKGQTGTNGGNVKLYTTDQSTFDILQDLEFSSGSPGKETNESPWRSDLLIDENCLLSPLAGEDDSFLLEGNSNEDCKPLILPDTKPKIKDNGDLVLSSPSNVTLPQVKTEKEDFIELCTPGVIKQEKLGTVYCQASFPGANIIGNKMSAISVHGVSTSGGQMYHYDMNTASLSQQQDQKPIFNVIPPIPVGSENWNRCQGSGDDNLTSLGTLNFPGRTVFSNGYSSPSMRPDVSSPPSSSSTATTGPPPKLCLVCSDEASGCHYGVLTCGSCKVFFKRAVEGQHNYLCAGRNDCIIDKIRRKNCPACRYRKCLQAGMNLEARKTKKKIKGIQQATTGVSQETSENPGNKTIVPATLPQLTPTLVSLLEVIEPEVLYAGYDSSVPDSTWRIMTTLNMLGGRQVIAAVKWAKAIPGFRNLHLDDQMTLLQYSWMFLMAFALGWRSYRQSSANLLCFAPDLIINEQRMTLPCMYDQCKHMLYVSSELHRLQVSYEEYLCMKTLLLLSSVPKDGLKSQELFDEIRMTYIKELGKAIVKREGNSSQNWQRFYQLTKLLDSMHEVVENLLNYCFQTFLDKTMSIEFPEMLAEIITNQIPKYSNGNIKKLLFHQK
Chain of 3',5'-cyclic-AMP phosphodiesterase 4B (Homo sapiens) (Q07343 whole entry, looked up): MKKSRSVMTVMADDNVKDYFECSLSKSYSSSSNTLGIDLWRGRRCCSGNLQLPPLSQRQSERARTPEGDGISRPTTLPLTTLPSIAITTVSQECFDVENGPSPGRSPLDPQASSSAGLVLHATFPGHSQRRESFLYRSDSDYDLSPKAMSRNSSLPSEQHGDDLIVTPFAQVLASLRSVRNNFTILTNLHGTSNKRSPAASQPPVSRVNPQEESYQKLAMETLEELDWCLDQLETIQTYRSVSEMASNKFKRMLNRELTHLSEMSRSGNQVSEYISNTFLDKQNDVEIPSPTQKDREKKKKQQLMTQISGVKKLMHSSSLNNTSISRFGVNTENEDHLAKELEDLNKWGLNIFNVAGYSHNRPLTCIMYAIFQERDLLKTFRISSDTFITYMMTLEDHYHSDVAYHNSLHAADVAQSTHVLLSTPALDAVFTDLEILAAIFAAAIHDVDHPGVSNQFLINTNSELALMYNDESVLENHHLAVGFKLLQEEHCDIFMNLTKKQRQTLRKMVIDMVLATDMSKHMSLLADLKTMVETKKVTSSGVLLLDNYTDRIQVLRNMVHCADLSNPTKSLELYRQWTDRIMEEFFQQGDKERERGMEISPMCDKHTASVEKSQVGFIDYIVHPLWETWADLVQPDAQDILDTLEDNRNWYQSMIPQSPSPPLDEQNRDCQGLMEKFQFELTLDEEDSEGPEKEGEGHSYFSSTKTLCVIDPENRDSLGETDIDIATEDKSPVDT
Chain of Lysosomal acid glucosylceramidase (Homo sapiens) (P04062 whole entry, looked up): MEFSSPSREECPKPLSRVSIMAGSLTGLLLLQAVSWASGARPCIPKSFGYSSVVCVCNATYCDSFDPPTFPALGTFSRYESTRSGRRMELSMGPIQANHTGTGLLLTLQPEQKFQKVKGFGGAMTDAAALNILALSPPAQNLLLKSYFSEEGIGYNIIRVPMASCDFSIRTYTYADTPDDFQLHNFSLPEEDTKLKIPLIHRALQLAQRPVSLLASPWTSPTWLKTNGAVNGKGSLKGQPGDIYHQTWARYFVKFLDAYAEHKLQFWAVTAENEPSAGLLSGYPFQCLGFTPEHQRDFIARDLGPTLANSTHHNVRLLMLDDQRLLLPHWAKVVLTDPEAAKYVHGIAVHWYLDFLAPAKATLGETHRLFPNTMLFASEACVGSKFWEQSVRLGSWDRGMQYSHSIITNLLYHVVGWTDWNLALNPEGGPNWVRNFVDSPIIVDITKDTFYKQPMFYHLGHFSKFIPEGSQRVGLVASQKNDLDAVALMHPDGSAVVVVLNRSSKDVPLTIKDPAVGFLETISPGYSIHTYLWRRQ
Chain of Ubiquitin carboxyl-terminal hydrolase 1 (Homo sapiens) (O94782 whole entry, looked up): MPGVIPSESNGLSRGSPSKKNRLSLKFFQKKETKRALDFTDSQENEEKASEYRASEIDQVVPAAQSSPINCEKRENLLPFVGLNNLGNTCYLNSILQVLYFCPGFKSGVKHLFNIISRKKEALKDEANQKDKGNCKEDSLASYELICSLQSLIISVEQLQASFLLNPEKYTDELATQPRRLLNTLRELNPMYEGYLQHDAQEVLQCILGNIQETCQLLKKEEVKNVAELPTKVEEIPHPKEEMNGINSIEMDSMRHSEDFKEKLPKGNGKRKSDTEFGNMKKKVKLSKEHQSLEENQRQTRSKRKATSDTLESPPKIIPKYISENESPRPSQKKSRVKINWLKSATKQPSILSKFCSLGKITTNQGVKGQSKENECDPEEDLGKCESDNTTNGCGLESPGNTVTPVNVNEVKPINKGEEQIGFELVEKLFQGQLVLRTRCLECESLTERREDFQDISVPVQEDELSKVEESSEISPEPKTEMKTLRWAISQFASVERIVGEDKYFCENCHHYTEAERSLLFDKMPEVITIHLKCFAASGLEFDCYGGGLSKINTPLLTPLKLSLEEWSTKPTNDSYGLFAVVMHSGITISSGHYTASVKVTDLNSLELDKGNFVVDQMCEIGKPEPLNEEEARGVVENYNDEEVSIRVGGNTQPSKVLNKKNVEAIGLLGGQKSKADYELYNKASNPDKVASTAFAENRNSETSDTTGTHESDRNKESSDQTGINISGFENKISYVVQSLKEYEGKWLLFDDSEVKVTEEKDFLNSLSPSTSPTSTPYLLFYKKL

With `Cc1noc(C)c1-c1cc(NC2CC2)ncn1` the Potency [1] was > 11.4 µM (inactive), the activity change, negative = inhibition [2] was -3.03% (inactive) and the Potency [3] was 0.316 µM (active). For the same compound, the activity change, negative = inhibition [4] was 3.57% (inactive), the activity, negative = inhibition [5] was 5.59% (inactive) and the Potency [6] was > 46 µM (inactive). For the same compound, the Potency [7] was > 46 µM (inactive), the outcome [8] was “inactive” and the Potency [9] was “inactive”. The Potency [10] was “inactive”, the outcome [11] was “inactive” and the outcome [12] was “inactive”. The activity change, negative = inhibition [13] was 11% (inactive), the max response [13, 18] was 17% and the max response [13, 19] was 27.1%. The Potency [14] was “inactive” and the Potency [15] was “inactive”.
For `CN(C)c1ncnc2ccc(-c3ccccc3C#N)cc12`, the Potency [1] was > 11.4 µM (inactive), the activity change, negative = inhibition [2] was -24% (inactive) and the Potency [3] was 0.398 µM (active). For the same compound, the activity change, negative = inhibition [4] was 20.3% (inactive), the activity, negative = inhibition [5] was 18.9% (inactive) and the Potency [6] was > 46 µM (inactive). For the same compound, the Potency [7] was > 46 µM (inactive), the outcome [8] was “inactive” and the Potency [9] was “inactive”. The Potency [10] was “inactive”, the outcome [11] was “inactive” and the outcome [12] was “inactive”. The activity change, negative = inhibition [13] was 8.38% (inactive), the max response [13, 18] was 15.4% and the max response [13, 19] was 23.3%. For the same compound, the Potency [14] was “inactive” and the Potency [15] was “inactive”.
For `COc1ccccc1-c1nccc(NCc2cnc(C)cn2)n1`, the Potency [1] was > 11.4 µM (inactive), the activity change, negative = inhibition [2] was 6.33% (inactive) and the Potency [3] was 12.6 µM (active). For the same compound, the activity change, negative = inhibition [4] was 2.9% (inactive), the activity, negative = inhibition [5] was 18.3% (inactive) and the Potency [6] was > 46 µM (inactive). For the same compound, the Potency [7] was > 46 µM (inactive), the outcome [8] was “inactive” and the Potency [9] was “inactive”. The Potency [10] was “inactive”, the outcome [11] was “inactive” and the activation [16] was 3.22% (inactive). For the same compound, the outcome [12] was “inactive”, the activity change, negative = inhibition [13] was 11.7% (inactive) and the max response [13, 18] was 16.8%. For the same compound, the max response [13, 19] was 27.7%, the Potency [14] was “inactive” and the Potency [15] was “inactive”.
In the case of `c1cncc(-c2cncnc2-n2ccnc2)c1`, the Potency [1] is reported as > 11.4 µM (inactive), the activity change, negative = inhibition [2] is reported as 7.52% (inactive) and the Potency [3] is reported as 20 µM (active). For the same compound, the activity change, negative = inhibition [4] was -6.63% (inactive), the activity, negative = inhibition [5] was 0.845% (inactive) and the Potency [6] was > 46 µM (inactive). For the same compound, the Potency [7] was > 46 µM (inactive), the outcome [8] was “inactive” and the Potency [9] was “inactive”. The Potency [17] was 7.94 µM (active), the Potency [10] was “inactive” and the outcome [11] was “inactive”. The outcome [12] was “inactive”, the activity change, negative = inhibition [13] was 7.84% (inactive) and the max response [13, 18] was 7.56%. For the same compound, the max response [13, 19] was 17.5%, the Potency [14] was “inactive” and the Potency [15] was “inactive”.
With `Cc1noc(C)c1-c1cc(Nc2ccc(F)cc2)ncn1` the Potency [1] was > 11.4 µM (inactive), the activity change, negative = inhibition [2] was -7.8% (inactive) and the Potency [3] was 0.501 µM (active). For the same compound, the activity change, negative = inhibition [4] was -15.1% (inactive), the activity, negative = inhibition [5] was 3.16% (inactive) and the Potency [6] was > 46 µM (inactive). For the same compound, the Potency [7] was > 46 µM (inactive), the outcome [8] was “inactive” and the Potency [9] was “inactive”. The Potency [10] was “inactive”, the outcome [11] was “inactive” and the outcome [12] was “inactive”. For the same compound, the activity change, negative = inhibition [13] was 8.49% (inactive), the max response [13, 18] was 3.61% and the max response [13, 19] was 10.9%. The Potency [14] was “inactive” and the Potency [15] was “inactive”.

— PubChem BioAssay (NCATS)
